# High-throughput results deposited in PubChem by National Center for Advancing Translational Sciences (NCATS).
# An excerpt weighted towards active compounds, which were near 9.4% of everything screened.
# FLuc counter: firefly luciferase modulation, counter-screen for miR-21 project | P08659 | purified FLuc, Km substrates, luminescence inhibition | Potency, µM (series often up to 57.5 µM), without a hit: at the highest dose activity change, negative = inhibition, usual class: inhibitors | actives 6.9% (n = 360,000) | AID 588342;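 also: plate controls were vehicle for no effect and reference inhibitor for full effect; nearly all actives have a fitted effect of over 55% in size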
# Target sequence (P08659 whole entry, looked up): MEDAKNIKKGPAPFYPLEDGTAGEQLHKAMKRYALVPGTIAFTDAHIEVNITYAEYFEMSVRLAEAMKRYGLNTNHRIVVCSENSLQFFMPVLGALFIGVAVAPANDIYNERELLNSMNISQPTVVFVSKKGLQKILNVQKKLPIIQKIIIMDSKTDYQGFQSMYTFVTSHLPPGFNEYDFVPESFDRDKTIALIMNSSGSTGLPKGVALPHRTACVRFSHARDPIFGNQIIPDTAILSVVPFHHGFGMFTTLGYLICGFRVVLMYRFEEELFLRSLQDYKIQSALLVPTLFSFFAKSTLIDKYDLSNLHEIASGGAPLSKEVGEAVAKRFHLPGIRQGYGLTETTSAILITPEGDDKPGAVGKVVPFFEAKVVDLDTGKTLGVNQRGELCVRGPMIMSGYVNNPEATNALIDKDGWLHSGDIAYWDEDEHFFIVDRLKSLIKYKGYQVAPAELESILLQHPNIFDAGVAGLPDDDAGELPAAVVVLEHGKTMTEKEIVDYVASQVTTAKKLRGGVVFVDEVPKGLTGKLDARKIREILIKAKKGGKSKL
#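 Biochemical qHTS of compounds, final roughly 60 µM downward over six points, against 10 nM purified firefly luciferase using Km concentrations of substrates (10 uM D-luciferin, 10 uM ATP) in Tris acetate pH 7.5 buffer; luminescence output.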
# SMN2 splice up: enhancers of SMN2 splice variant expression; AID 1458; actives 2.8% (n = 210,000); HEK293 SMN2-luciferase splicing reporter, luminescence, 30-36 h; Potency, µM (titrated, usually from 46.1 µM), without a hit: top-dose activity change, positive = activation, hits mostly activators; also: % of control where 0% means no effect; nearly all actives have a fitted effect of over 55% in size
#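 HEK293 cells carry an SMN2 minigene-luciferase reporter in which exon 7 inclusion puts luciferase in frame. Cells were seeded at 2000 cells/well, attached for 10-12 hours, then exposed to compounds for 30-36 hours at 37C before ONE-Glo luminescence.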
# Rab9 prom act: activates the Rab9 promoter. actives 2.8% (n = 320,000). Potency, µM (top dose mostly 9.22 µM), without a hit: at the highest dose activation, negative = inhibition, actives largely listed as activators. Huh7 Rab9 promoter-luciferase reporter, luminescence, 24 h. AID 485297; also: % of control where 0% means no effect; nearly all actives have a fitted effect of over 60% in size
#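 Cells were plated at 1500 per well in reduced-serum medium with 10% FBS and left 2 h. Compound in DMSO was then added for 24 h at 37 °C. Reporter signal was read by luminescence after 10 min with luciferase detection reagent.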
# ELG1 repair inh: inhibitors of ELG1-dependent DNA repair in HEK293T cells; HEK293T ELG1-luciferase reporter, luminescence, 16 h; DNA damage induced by 5-fluorouridine; Potency, µM (top dose mostly 46.1 µM), inactives show top-dose activity change, negative = inhibition, hits mostly inhibitors; actives 2.3% (n = 330,000); AID 504467; also: % is scaled to controls: 0 for no effect and ±100 for the full control effect; nearly all actives have a fitted effect of over 55% in size
#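 Overnight (16 hr) co-exposure of 2,000 cells/well to 5-fluorouridine and compound at 37 °C preceded detection. Luciferase was quantified via ONE-Glo luminescence; loss of signal denotes inhibition.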
# NPC1 promoter act: activates the NPC1 promoter; Huh7 NPC1 promoter luciferase reporter, 24 h; Potency, µM (series often up to 9.22 µM), for the others: at the highest dose activation, most hits filed as activators; actives 2.4% (n = 320,000); also: % of control where 0% means no effect; nearly all actives have a fitted effect of over 60% in size
#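 Stably transfected Huh7 (NPC1 promoter→luciferase), 1500 cells/well in Opti-MEM + 10% FBS, 2 h settle, then compound 24 h at 37 °C. Luminescence after 10 min with Amplite reagent.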
# ELG1 genotox: genotoxicity induction in ELG1-luciferase HEK293T cells | HEK293T ELG1-luciferase reporter, luminescence, 16 h | Potency, µM (highest dose often 46 µM), for the others: top-dose activity change, positive = activation, hits mostly activators | actives 1.3% (n = 330,000) | AID 504466; also: % of control where 0% means no effect; nearly all actives have a fitted effect of over 60% in size
#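 Quantitative HTS format in 1536-well plates. HEK293T ELG1-luciferase reporter cells receive test compound and are incubated 16 hr at 37 °C, 5% CO2; ONE-Glo added, 30 min room temperature, then luminescence read.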
# * = called active by the depositor; ? = inconclusive; . = no result shown; [ ] = dose if it differs, or a comment. Calls follow the shape of the dose curve; as a rule, active = well fitted curve in the direction sought with a large enough effect; inconclusive = small, poorly fitted or top-dose-only effect, or another doubt; inactive = no such curve, though single readings can be large; an effect the other way counts as inactive or inconclusive. Potency is read from the fitted curve at half-maximal effect.
SMILES,FLuc counter,SMN2 splice up,Rab9 prom act,ELG1 repair inh,NPC1 promoter act,ELG1 genotox
COc1ccc(-n2c(C)cc(/C=C3\SC(=O)NC3=O)c2C)cc1,12µM*,.,?,?,?,?
COc1ccc(/C=N/NC(=O)c2cc(C34CC5CC(CC(C5)C3)C4)[nH]n2)cc1OC,?,5%,-3%,?,-5%,3%
Cc1nc2cc(-c3ccccc3)sc2c(=O)n1N,0.67µM*,1.4µM*,?,?,?,-21%
Cc1cccc(-n2c(C)cc(/C=C3\NC(=O)NC3=O)c2C)c1,6.7µM*,.,24%,?,20%,?
COc1ccc(N(CC(=O)NCCSc2ccccc2)S(=O)(=O)c2ccccc2)c(OC)c1,.,.,.,21µM*,.,-10%
COCCOC(=O)c1c(C)n(S(=O)(=O)c2ccc(C)cc2)c2ccc(NS(=O)(=O)c3ccc(C)cc3)cc12,5%,20%,.,.,.,.
CCOc1ccccc1NC(=O)c1cc2c(=O)[nH]c3ccccc3c2s1,-2%,0%,.,.,.,.
COc1ccc(-c2cc(C(=O)Nc3cccc(S(=O)(=O)NCc4ccco4)c3)c3ccccc3n2)cc1OC,?,22%,-10%,5.2µM*,-4%,-12%
COc1ccc(N2CCN(C(=O)Cc3noc4ccc(C)cc34)CC2)cc1,-20%,.,.,.,.,.
Cc1ccc(C=Nc2ccccc2C#N)s1,1.3µM*,3%,0%,?,0%,9%
CCN(CC)S(=O)(=O)c1ccc(N2CCOCC2)c(NC(=S)NC(=O)c2ccco2)c1,-18%,.,-3%,16µM*,0%,-9%
O=C(Nc1ccccc1N1CCCC1)c1ccc([N+](=O)[O-])o1,3%,.,6%,?,-4%,-8%
Cc1ccc(C(=O)/C=C/c2ccccc2[N+](=O)[O-])cc1,8.5µM*,21%,?,?,20%,?
Cc1ccc(NC(=O)c2ccncc2)cc1S(=O)(=O)N(C)C,-5%,4%,7%,15%,1%,0%
CCCC(=O)N1CCN(c2ccc(NC(=O)c3ccc(Br)o3)cc2)CC1,-7%,-3%,0%,8%,5%,7%
COc1cc(C(=O)N=c2sc3ccccc3n2C)cc(OC)c1OC,?,-27%,?,?,12%,5%
COCc1c(C(=O)N2CCN(S(=O)(=O)c3ccccc3Cl)CC2)oc2ccccc12,-3%,.,2%,10µM*,-1%,-7%
O=C(N/N=C/c1sc(N2CCCCC2)nc1-c1cccs1)C1CC1,?,18%,13%,?,5%,0%
Cc1cc(N2CCOCC2)nc2ccc(Cc3ccc4nc(N5CCOCC5)cc(C)c4c3)cc12,.,-12%[9.22 µM],.,.,.,.
Cc1cccc(CNc2ncnc3ccc(-c4ccc(C(=O)N(C)C)cc4)cc23)c1,.,3%,.,.,.,.
CCOC(=O)C1CCCN(C(=O)c2ccc3c(c2)N(Cc2ccc(Cl)cc2)C(=O)c2ccccc2S3=O)C1 (stereo not drawn),-1%,-11%,.,.,.,.
Cc1ccc(C)c(OCc2cc(C(=O)N3C[C@@H](C)O[C@@H](C)C3)no2)c1,6µM*,.,1.6µM*,?,2.2µM*,?
Cc1nc(NC(=O)/C=C/c2ccccc2)sc1C(=O)N1CCCCC1,?,1%,-5%,-4%,1%,-3%
CC(=O)Nc1ccc(NC(=O)CN2C(=O)CC(c3ccco3)Sc3ccccc32)cc1 (stereo not drawn),?,-6%,.,.,.,.
Cc1nc2c(-c3ccc(Cl)cc3)cnn2c(N)c1-c1ccc(F)cc1,1.7µM*,.,?,?,15%,6.5µM*
Cc1cc(C(=O)CSc2nnc(-c3ccccc3F)o2)c(C)n1Cc1cccs1,?,-30%,-6%,?,-3%,1%
Cc1ccc(-c2noc(-c3ccccc3F)n2)cc1,0.85µM*,13µM*,2µM*,?,?,2.6µM*
CCOc1ccc(NS(=O)(=O)c2ccc3c(c2)NC(=O)CCS3)cc1,-9%,.,.,.,.,.
O=C(CCCc1ccccc1)Nc1ccc2c(c1)OCCO2,2.1µM*,6.3µM*,0.45µM*,?,0.5µM*,2.1µM*
O=C(Nc1ccc(Cl)c(Cl)c1)c1ccc(Cl)c(Cl)c1,12µM*,.,3.5µM*,?,3.5µM*,12%
